CYP2C9 act = increases human cytochrome P450 2C9 activity; activation factor at 5 µM; recombinant CYP2C9, luciferin-H conversion, luminescence; hits give high values; factor 1 = untreated enzyme, 0 = blocked; 96,000 tested, 1.4% active;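 active = activation factor of 2 or more for CYP2C9 at a 5 µM dose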;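 also: 0 = sulfaphenazole-blocked wells and 1 = vehicle-only wells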
CYP2C19 act = increases human CYP2C19 enzyme activity; P33261; recombinant CYP2C19, luciferin-H EGE luminescence; hits give high values; 0 = fully inhibited enzyme, 1 = untreated enzyme; activation factor at 5 µM; 96,000 tested, under 10 active; AID 1025;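 active = activation factor of at least 2 at 5 µM in the primary screen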;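 also: 0 = wells with 2.5 mM tranylcypromine and 1 = vehicle-only wells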
Target sequence (P33261 whole entry, looked up): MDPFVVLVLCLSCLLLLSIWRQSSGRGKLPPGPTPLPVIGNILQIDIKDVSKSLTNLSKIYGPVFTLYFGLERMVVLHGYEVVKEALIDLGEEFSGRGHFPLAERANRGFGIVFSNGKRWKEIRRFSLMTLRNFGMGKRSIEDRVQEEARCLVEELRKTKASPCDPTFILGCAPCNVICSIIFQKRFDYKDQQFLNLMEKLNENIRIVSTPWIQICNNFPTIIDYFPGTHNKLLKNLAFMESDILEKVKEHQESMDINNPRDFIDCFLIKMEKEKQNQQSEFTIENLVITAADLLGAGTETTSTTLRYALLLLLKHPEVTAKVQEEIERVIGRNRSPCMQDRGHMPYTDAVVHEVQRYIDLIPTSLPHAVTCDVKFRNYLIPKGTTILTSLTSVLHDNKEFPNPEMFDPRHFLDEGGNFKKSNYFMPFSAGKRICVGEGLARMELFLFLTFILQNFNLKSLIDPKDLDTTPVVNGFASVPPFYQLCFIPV
CYP2C9 inh = human CYP2C9 inhibition | CYP2C9 Supersomes, luciferin-H conversion, luminescence | 96,000 tested, 20% active | inhibition, % at 5 µM | AID 777;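 active = blocking of liver enzyme CYP2C9 beyond about 50% at 5 µM, limit read from the data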
Measles CPE = protection of cells from measles virus; Measles virus-infected cells, CPE protection, absorbance; protection (pct of control), % at 4 µM; 140,000 tested, 1.5% active; in the data active = protection mostly above about 24%, no sharp cut-off; inactive = mostly below about 26%
CYP2C19 inh = human CYP2C19 inhibition | AID 778 | 96,000 tested, 21% active | CYP2C19 Supersomes, luciferin-H EGE luminescence, 30 min | P33261 | inhibition, % at 5 µM;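 active = CYP2C19 inhibition above a set limit at 5 µM in the primary screen, cut at about 50% in these data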;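 also: plate controls were negative control wells for no effect and 2.5 mM tranylcypromine positive control for full effect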
Active calls of the source: *; . = no result given. Only some compounds are listed: those with a hit (about 22% of all), similar ones and a draw of the others.

SMILES | CYP2C9 act | CYP2C19 act | CYP2C9 inh | Measles CPE | CYP2C19 inh
CCOc1ccc(NC(=O)c2cnccn2)cc1 | . | . | . | 26 | .
O=C(N=C1c2ccccc2CN1c1ccc(F)cc1)c1ccc(Cl)nc1 | . | . | . | 9 | .
Nc1nc(CSc2nc3ccccc3[nH]2)nc(N2CCOCC2)n1 | 0.7 | 1 | 28 | . | -3
Cc1ccc(S(=O)(=O)N2CCCC2C(=O)Oc2ccccc2)cc1 (configuration not stated) | 1.1 | 0.2 | -10 | 21 | 75*
COc1ccc(CNC(=O)C2CC(=O)N(c3ccc(OCC(=O)N4C(C)CCCC4C)cc3)C2)cc1 (configuration not stated) | 0.4 | 0.7 | 61* | 18 | 31
COc1ccc2c(c1)C1CC(C)(NC(=O)C1S(=O)(=O)c1ccc(F)cc1)O2 (configuration not stated) | . | . | . | 69* | .
Cc1ccc(-c2nc(C)sc2CC(=O)NCc2ccco2)cc1 | 0.6 | 0.4 | 42 | 8 | 56*
C=C(C)c1cccc(C(C)(C)NC(=O)N2CCOCC2)c1 | 0.8 | 0.4 | 17 | 13 | 56*
CN(C)S(=O)(=O)c1ccc(S(=O)(=O)NC2CCOC(C)(C)C2)cc1 (configuration not stated) | . | . | . | 6 | .
CC(=O)c1cc2c(cc1NC(=O)Nc1cccc(Cl)c1)OCCO2 | 1 | 1 | 4 | 13 | -4
CC1CCN(c2nc3c(c(=O)[nH]c(=O)n3C)n2Cc2ccccc2)CC1 | 0.8 | 0.8 | 17 | 8 | 22
COCC(C)n1c(SCc2nc(N)nc(Nc3ccccc3C)n2)nc2ccccc2c1=O (configuration not stated) | 0 | 0.3 | 95* | 5 | 74*
O=S(=O)(Nc1nc2ccc(S(=O)(=O)N3CCCC3)cc2s1)c1ccc(F)cc1 | 0 | 1 | 100* | 5 | 2
Cc1cc(C(=O)Nc2ccc(S(=O)(=O)N3CCCC3)cc2)cs1 | 0.6 | 0.8 | 39 | 53* | 19
CN(C)/C=C(/C(=O)c1ccc(Cl)cc1Cl)S(=O)(=O)c1ccc(Cl)cc1 | 0 | 0.2 | 95* | 16 | 80*
COC(=O)C1=C(NC(=O)COc2ccc(Cl)cc2Cl)CCS1 | . | . | . | 20 | .
COc1ccc(C(NC(=O)CNC(C)=O)C(=O)Nc2ccc(C(C)C)cc2)cc1 (configuration not stated) | 0.9 | 0.7 | 10 | 43* | 26
CC(=O)Nc1ccc(S(=O)(=O)NCCSCc2ccco2)cc1 | 0.3 | 0.4 | 66* | 17 | 60*
COc1ccc(C(=O)O/N=C(\N)c2ccncc2)cc1OC | . | . | . | 9 | .
CCOC(=O)c1ccc(NC(=S)NC2CCCC2)cc1 | . | . | . | 44* | .
O=C(CCNS(=O)(=O)c1ccc2c(c1)CCC(=O)N2)NCc1ccc2c(c1)OCO2 | 0.6 | 1 | 41 | 6 | 0
O=C(CN1C(=O)c2ccccc2S1(=O)=O)N1CCc2ccccc2C1 | 0.9 | 0.5 | 13 | 6 | 55*
Cc1ccc2c(c1)c1c3n2CCN(C(=O)CN2CCN(C)CC2)C3CCC1 (configuration not stated) | 0.9 | 0.8 | 14 | 11 | 15
COc1ccc(-c2nn(-c3ccccc3)cc2/C=C(/C#N)C(N)=O)cc1[N+](=O)[O-] | . | . | . | 5 | .
COc1ccc(-c2cc(C)nc(SCC(=O)c3cccc([N+](=O)[O-])c3)n2)cc1 | 1 | 1.1 | 3 | 7 | -10
SMILES | CYP2C9 act | CYP2C19 act | CYP2C9 inh | Measles CPE | CYP2C19 inh
CC1(C)CC(CC(=O)Nc2ccc([N+](=O)[O-])cc2)C(=O)O1 (configuration not stated) | 1.2 | 0.8 | -17 | 35* | 16
CNC(=S)N/N=C/c1cc(C)n(-c2ccc(Cl)c(Cl)c2)c1C | . | . | . | 11 | .
O=[N+]([O-])c1ccc(N2CCN(c3ccccc3F)CC2)c(S(=O)(=O)N2CCOCC2)c1 | . | . | . | 1 | .
COC(=O)C(C(=O)Nc1ccc(OC)cc1)C1CCCCCC1 (configuration not stated) | 0.3 | 0.1 | 69* | 18 | 92*
COc1ccc(CC(=O)NNC(=O)COc2ccc3ccccc3c2)cc1 | . | . | . | 13 | .
CC(C)N1C(=O)C2C(c3ccccc3O)NC(C)(C(=O)O)C2C1=O (configuration not stated) | 1.4 | 1.2 | -39 | 26 | -24
Cn1c(CNc2ccc(Cl)cc2)nc2ccccc21 | 0.2 | 0 | 84* | 15 | 98*
CN1C(=O)C(O)(CC(=O)/C=C/C=C/c2ccccc2)c2ccccc21 (configuration not stated) | . | . | . | 15 | .

Screening data: PubChem, several laboratories
